HCMV antiviral – blocks human cytomegalovirus replication; HFF cells, HCMV-luciferase reporter, 72 h; active compounds read low; hit rate 4.5% among 410,000; AID 1259415; activity change, negative = inhibition, % at 57.5 µM; in the data active = activity change below about -60%; inconclusive = no clear call, values can overlap the other calls; inactive = above about -39%
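Steps: HFFs plated, 16 h 37C; compounds added; HCMV-luciferase added to MOI 1 PFU/cell; 72 h 37C; OneGlo reagent, 5 min room temperature; luminescence read, normalized to controls.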
FMDV antiviral – blocks foot and mouth disease virus. hit rate 1.2% among 410,000. Potency, µM (doses to about 57.9 µM), without a hit: at the highest dose activity change, negative = inhibition, hits mostly inhibitors. FMDV antiviral cell-based qHTS; calls by dose curve; tested in HEK293T cells; note: read-out not given here; potency is the fitted concentration of half-maximal effect; nearly all actives have a fitted effect of over 45% in size
MARV entry inh – Marburg virus entry inhibition; Potency, µM (series often up to 37.8 µM), without a hit: at the top dose activity change, negative = inhibition, actives largely listed as inhibitors; AID 540276; hit rate 1.8% among 300,000; Marburg virus pseudotyped entry inhibition, cell reporter; calls by dose curve; tested in HEK293 cells; note: potency is the fitted concentration of half-maximal effect
Lassa entry inh – Lassa virus entry inhibition; Lassa virus pseudotype entry inhibition, cell reporter; Potency, µM (top dose mostly 37.9 µM), for inactives: at the highest dose activity change, negative = inhibition, usual class: inhibitors; hit rate 1.2% among 300,000; AID 540256; calls by dose curve; tested in HEK293 cells; note: potency is the fitted concentration of half-maximal effect; nearly all actives have a fitted effect of over 50% in size
Vaccinia mCherry – inhibitors of vaccinia virus infection (mCherry reporter signal); Vaccinia virus mCherry reporter infection, fluorescence; Potency, µM (series often up to 36.5 µM), for the others: at the highest dose activity change, negative = inhibition, actives largely listed as inhibitors; hit rate 0.63% among 310,000; AID 720579; calls by dose curve; tested in A549 cells; note: potency is the fitted concentration of half-maximal effect; nearly all actives have a fitted effect of over 35% in size
Vaccinia Venus – vaccinia inhibition (Venus reporter); Vaccinia virus Venus reporter expression, fluorescence; Potency, µM (series often up to 36.5 µM), for inactives: top-dose activity change, negative = inhibition, hits mostly inhibitors; hit rate 0.46% among 330,000; AID 720580; calls by dose curve; tested in A549 cells; note: potency is the fitted concentration of half-maximal effect; nearly all actives have a fitted effect of over 30% in size
Active calls of the source: *; i = inactive; u = inconclusive; x = not tested or not shown; + = active, no number; [ ] = remark or other dose. Only some compounds are listed: those with a hit (about 6.5% of all), similar ones and a draw of the others. % is set by controls: 0 for no effect and ±100 for the full control effect.

SMILES	HCMV antiviral	FMDV antiviral	MARV entry inh	Lassa entry inh	Vaccinia mCherry	Vaccinia Venus
O=C1CN(C(=O)c2ccc(S(=O)(=O)N3CCCC3)cc2)C(c2ccc(F)cc2)c2cc(Br)ccc2N1 (stereo unspecified)	-26.8	0.0%	u	u	-22.1%	-11.0%
CCN(CC)S(=O)(=O)c1ccc(OC)c(NC(=O)c2cc([N+](=O)[O-])ccc2N2CCOCC2)c1	-37.9	u	x	x	i	-21.4%
CCCCCOc1ccc(Br)cc1CSC(=N)N	-98.4*	15.8µM*	x	x	u	11.2µM*
CCn1c2ccccc2c2cc(/C=N/NC(=O)c3cc(O)cc(O)c3)ccc21	-16.1	u	u	u	-9.3%	0.1%
COc1cc(OC)c(NC(=O)c2nn(C)c3c2COc2ccccc2-3)cc1Cl	-14.9	-3.1%	-16.7%[46.1 µM]	-28.1%[46.1 µM]	-15.7%	-10.0%
CCOC(=O)C(=Cc1cn(C)c2ccc(S(=O)(=O)N(C)C)cc12)C(=O)OCC	24.4	31.6µM*	-21.7%[46.1 µM]	-5.9%[46.1 µM]	-28.5%	-10.5%
CCCC[S@@](=N)(=O)CC[C@@H](N)C(=O)O	x	x	7.4%	x	x	x
CC(C)Oc1cccc(C(=O)C2CCCN(Cc3cnc(N4CCOCC4)s3)C2)c1 (stereo unspecified)	-71.7*	u	u	u	-18.2%	-17.3%
Cc1cccc(C(=O)NC(C)C(c2cccs2)N2CCOCC2)c1 (stereo unspecified)	0.0	-17.1%	u	16.5%[46.1 µM]	i	-5.5%
CCC1CCCCN1C(=S)NN=C(C)c1ccccn1 (stereo unspecified)	-98.5*	x	x	x	x	x
CCOc1ccc(NC(=O)Nc2nc(SCC)ns2)cc1	-60.7*	-29.7%	u	u	-28.7%	-25.3%
COc1ccc(CNC(=O)c2ccc3c(c2)N(Cc2cc(C)ccc2C)C(=O)CS3)cc1	9.4	11.4%	2.5%[46.1 µM]	8.4%[46.1 µM]	13.0%	-0.9%
CCN(CC)CCCCC1CCN(CC(=O)N2c3ccccc3C(=O)Nc3cccnc32)CC1	x	-19.8%	x	x	x	x
COCCCNc1nccc2[nH]c(-c3cccc(C)c3)nc12	25.5	x	x	x	x	x
O=C(NCc1ccccn1)C1CCN(C(=O)c2cc3sccc3n2Cc2ccc(F)cc2)CC1	x	0.0%	x	x	x	x
COc1ccc(COC(=O)NN=C2C[C@@H](O)[C@@H](O)[C@@H]3[C@H]4C(=O)N([C@@H](C)c5ccccc5)C(=O)[C@@H]4CC[C@H]23)cc1	x	x	-0.6%[14.2 µM]	u	x	x
Cc1ccn2cc(-c3ccc4c(c3)NC(=O)CO4)nc2c1	-83.9*	0.0%	x	x	x	x
COc1cccc(/C=N/Nc2nc3ccccc3n3cnnc23)c1	-27.9	-15.9%	u	0.5%	-5.5%	1.2%
COc1cccc([C@H]2Oc3ccc(OC)cc3/C(=N\OC[C@@H](C)[C@H](OCc3ccccc3)C(C)C)[C@@H]2O)c1	x	x	10.0%[14.2 µM]	x	x	x
CCOc1ccccc1CNc1ncnc2ccc(-c3c(C)noc3C)cc12	-27.5	31.6µM*	x	x	x	x
Cc1ccccc1CN1[C@H]2CCCC[C@@H]2OCCS1(=O)=O	x	x	x	x	-1.0%	-21.5%
COc1ccc(O)c(CN2CCC3(CCC(CNC(=O)c4ccco4)O3)CC2)c1 (stereo unspecified)	x	-10.6%	x	x	-21.7%	-11.1%
CN(Cc1ccccc1C#N)S(=O)(=O)c1cccs1	23.0	-9.1%	2.2%[46.1 µM]	24.1%	-29.9%	-11.2%
CN(C)S(=O)(=O)Oc1cccc(C(=O)Nc2ccccc2Cl)c1	8.9	-7.6%	31.2%	-10.8%	x	x
CC(C)(CNc1ccc(C(F)(F)F)cc1[N+](=O)[O-])N1CCOCC1	-66.4*	u	x	x	x	x
SMILES	HCMV antiviral	FMDV antiviral	MARV entry inh	Lassa entry inh	Vaccinia mCherry	Vaccinia Venus
CCCCNC1=CC(=O)C(=O)c2ccccc21	-35.4	35.5µM*	16.4µM*	u	x	x
COc1ccccc1N1CCN(C(=O)c2ccc3c(c2)N(Cc2cc(C)ccc2C)C(=O)c2ccccc2S3(=O)=O)CC1	-66.8*	-4.1%	u	u	-18.1%	-19.0%
C=C(C)c1cccc(C(C)(C)NC(=O)Nc2ccc(C(N)=O)cc2)c1	-67.4*	u	u	0.0%[46.1 µM]	i	-13.9%
O=C1NC(=O)N(c2ccc3c(c2)OCO3)C(=O)/C1=C/c1cccs1	98.6	28.2µM*	u	u	i	20.1%
Cc1ccc(-n2cnc3cc(NCc4cccs4)ccc32)cc1	-0.2	5.9%	u	u	x	x
Cc1c(OCC(=O)NCCCN2CCCC2=O)ccc2c3c(c(=O)oc12)CCCC3	+	-22.5%	x	x	x	x
COc1ccc(CNC(=O)c2nc(S(=O)(=O)Cc3ccccc3)ncc2Cl)cc1	-95.1*	22.4µM*	-6.8%[46.1 µM]	u	-11.7%[7.34 µM]	-9.8%[7.34 µM]
CN(C)c1ccc(C=O)c(F)c1	x	x	x	x	-9.5%	5.2%
O=[N+]([O-])NC1=NCN(Cc2ccco2)CN1Cc1ccco1	u	-4.3%	0.282µM*	8.8%	-7.6%	-8.9%
COc1cccc2cc(C(=O)N3CC(C)OC(C)C3)c(=O)oc12 (stereo unspecified)	21.0	-19.7%	x	x	x	x
CCCN(CCC)CCCNC(=O)c1cc2c(-c3ccc(Cl)cc3)nn(C)c2s1	-89.3*	-23.3%	u	u	u	-22.1%
COC(=O)CCCC1=CC2=C(c3ccccc3)C(=O)C(C)(OC(=O)C3CCCC3)C(=O)C2=CN1Cc1ccc2c(c1)OCO2 (stereo unspecified)	-69.6*	-6.2%	-4.6%[14.2 µM]	x	-25.7%	-16.9%
Nc1ccc(/C=C/c2nc3ccccc3s2)cc1	x	x	x	x	-9.7%	27.7%
COCC(=O)Nc1cc(C(=O)N2CCCCC2c2nccs2)c2c(c1)nc(-c1ccncc1)n2C (stereo unspecified)	x	-9.5%	x	x	-11.2%	-2.5%
C/C(=N\Nc1nc2ccccc2[nH]1)c1ccc2c(c1)OCCO2	-3.3	-23.6%	u	u	-21.8%	-13.3%
O=C(CCC1CCCN(C(=O)c2ccc3[nH]ccc3c2)C1)N1CCN(c2ccccn2)CC1 (stereo unspecified)	-83.2*	u	u	u	-2.2%	-17.9%
COc1ccc(-c2cc(-c3ccc(O)cc3)nc(N)c2C#N)cc1OC	0.3	9.6%	4.47µM*	u	-16.6%	u
COc1ccc(CN2CCC(C(=O)Nc3ccc(Oc4cccnc4)cc3)CC2)cc1	-74.7*	u	u	u	u	-19.3%
CN(C)c1nc(-c2cccnc2)nc2ccccc12	x	-6.2%	x	x	x	x
CC1=C(C(=O)OCc2ccc3c(c2)OCO3)C(c2cccc([N+](=O)[O-])c2)NC(=O)N1 (stereo unspecified)	-80.7*	-22.6%	x	x	u	-19.9%
